Data on eleven substances can be found in ChEMBL document CHEMBL1201862, “PubChem BioAssay data set” (2004).

The campaign covered roughly 55,000 sequences. About 2,500 (4.5%) were called active. No stated cut-off is given here; in the data, active = GI50 up to about 1.1 µM and inactive = higher. These entries were drawn from the full list. Results with a measured potency or affinity are listed apart.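 The compound was tested at five concentrations on cells cultured in 96-well plates, with a 48-hour exposure period. GI50 is the concentration that inhibits growth by half.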

This test relates to EKVX. The test is described as follows: NCI tumour cell line growth inhibition, 48 h.
For “[Bis(aminomethyl)pentamethylenesilane]dichloropaltinum(II), CHEMBL2146202”, the GI50 stood at 18.2 µM.
For the substance “[Bis(aminomethyl)ethylmethylsilane]tetrachloroplatinum(IV), CHEMBL2146192”, the GI50 came out at 29.6 µM.
“[Bis(aminomethyl)tetramethylenesilane]tetrachloropaltinum(IV), CHEMBL2146189” displayed a GI50 of 40.9 µM.
With “[Bis(aminomethyl)tetramethylenesilane]dichloropaltinum(II), CHEMBL2146205”, the GI50 came to 55.6 µM.
As to “[Bis(aminomethyl)dimethylsilane]tetrachloroplatinum(IV), CHEMBL2146190”, the GI50 worked out at 38.2 µM.
As for CISPLATIN, CHEMBL11359, the GI50 was 7.1 µM.
In the case of “[Bis(aminomethyl)diethylsilane]tetrachloroplatinum(IV), CHEMBL2146203” it was 31.6 µM.
For “mu-(1,7-nanodiamine-N,N')bis-(cis-aminedichloroplatimum (II)), CHEMBL2146215”, the GI50 was over 100 µM.
For the substance “[Bis(aminomethyl)dimethylsilane]dichloroplatinum (II), CHEMBL2146201”, the GI50 was over 100 µM.
“[Bis(aminomethyl)pentamethylenesilane]tetrachloropaltinum(IV), CHEMBL2146204” showed a GI50 of 56.1 µM.
In turn, “cis-Bis[[(trimethylsilyl)methyl]amino]tetrachloroplatinum(IV), CHEMBL2146191” had a GI50 of 4.68 µM.
